{"source": "the antibiotic and cytotoxicity screens of Wong et al. (2023)", "note": "The campaign covered roughly 39,000 compounds. About 3,300 (8.5%) were called active. The entries come from a sample that favours actives as a whole."}
{"test_system": "HepG2", "assay": "cytotoxicity call (relative viability < 0.9)", "conditions": "10 µM"}
{"smiles": "COc1cccc(C(=O)Nc2ccc3c(c2)C(=O)N(C)[C@H]2CC[C@@H](CC(=O)NCCCN4CCOCC4)O[C@@H]2CO3)c1", "cytotoxicity call": "inactive"}
{"smiles": "COC(=O)c1c(C(=O)OC)c2n(c(=O)c1-c1ccccc1)[C@@H]1c3ccccc3O[C@@](COCc3ccc(OC)cc3)([C@@H]1COC(=O)c1ccccc1)N2C", "cytotoxicity call": "inactive"}
{"smiles": "CC(C)N1CC[C@@H](CNCc2ccc(Oc3ccccc3)cc2)Oc2c(NC(=O)c3ccncc3)cccc2C1=O", "cytotoxicity call": "inactive"}
{"smiles": "C[C@@H]1CN([C@@H](C)CO)C(=O)Cc2cc(NC(=O)Cn3cnnn3)ccc2O[C@H]1CN(C)C(=O)NC1CCCCC1", "cytotoxicity call": "inactive"}
{"smiles": "O=S(=O)(c1cccc(OC(F)F)c1)N1[C@@H]2CC[C@@H](C2)[C@H]1c1nc2cccc(OCc3ccccc3)c2[nH]1", "cytotoxicity call": "inactive"}
{"smiles": "C[C@H](CO)N1C[C@H](C)[C@@H](CN(C)Cc2ccccc2)Oc2ccc(NC(=O)Nc3ccc(C(F)(F)F)cc3)cc2C1=O", "cytotoxicity call": "active"}
{"smiles": "COc1ccc(-c2cn3cc(C(=O)NCC(N)=O)nc3c(=O)n2CC2CC2)c(F)c1", "cytotoxicity call": "inactive"}
{"smiles": "COc1ccc(C#Cc2ccc3c(c2)[C@]2(C(=O)N3)[C@H](c3ccccc3OCCO)N3[C@H](c4ccccc4)[C@H](c4ccccc4)OC(=O)[C@H]3[C@@H]2C(=O)N2CCc3cc(OC)c(OC)cc3C2)cc1", "cytotoxicity call": "inactive"}
{"smiles": "CN(Cc1ccc(/C=C/C(=O)Nc2ccc(-c3ccccc3)cc2N)cc1)CC12CC3CC(CC(C3)C1)C2", "cytotoxicity call": "active"}
{"smiles": "Cc1noc(C)c1NC(=O)N(C)C[C@@H]1Oc2c(NC(=O)NC(C)C)cccc2C(=O)N([C@@H](C)CO)C[C@@H]1C", "cytotoxicity call": "inactive"}
{"smiles": "C[C@@H]1CN([C@H](C)CO)C(=O)Cc2cc(NS(=O)(=O)c3cccs3)ccc2O[C@@H]1CN(C)S(C)(=O)=O", "cytotoxicity call": "inactive"}
{"smiles": "COc1ccc(CN(C)C[C@H]2OCCCC[C@@H](C)Oc3ccc(NS(=O)(=O)c4ccc(Cl)cc4)cc3C(=O)N([C@@H](C)CO)C[C@@H]2C)cc1", "cytotoxicity call": "inactive"}
{"smiles": "C[C@H]1CCCCO[C@H](CN(C)C(=O)Nc2ccc(C(F)(F)F)cc2)[C@@H](C)CN([C@@H](C)CO)C(=O)c2cc(NS(=O)(=O)c3cccs3)ccc2O1", "cytotoxicity call": "inactive"}
{"smiles": "C[C@@H]1CN([C@@H](C)CO)C(=O)c2cc(NC(=O)Cn3cnnn3)ccc2O[C@H]1CN(C)Cc1ccc(C(F)(F)F)cc1", "cytotoxicity call": "inactive"}
{"smiles": "C[C@H]1CN([C@@H](C)CO)C(=O)Cc2cc(NC(=O)CCN3CCOCC3)ccc2O[C@H]1CN(C)S(=O)(=O)c1ccccc1", "cytotoxicity call": "inactive"}
{"smiles": "C[C@@H]1CN([C@H](C)CO)C(=O)c2cc(NS(=O)(=O)c3cn(C)cn3)ccc2O[C@@H](C)CCCCO[C@H]1CN(C)S(=O)(=O)c1ccc(F)cc1", "cytotoxicity call": "inactive"}
{"smiles": "C[C@@H]1CN([C@H](C)CO)C(=O)c2cc(NC(=O)Nc3ccc(F)cc3)ccc2O[C@@H]1CN(C)Cc1ccc(Cl)c(Cl)c1", "cytotoxicity call": "inactive"}
{"smiles": "C[C@@H]1CCCCO[C@H](CN(C)S(=O)(=O)c2ccccc2)[C@H](C)CN([C@@H](C)CO)C(=O)c2cc(NC(=O)CCC(F)(F)F)ccc2O1", "cytotoxicity call": "inactive"}
{"smiles": "C[C@@H]1CCCCO[C@@H](CN(C)C(=O)Cc2ccccc2)[C@@H](C)CN([C@H](C)CO)C(=O)c2cc(NC(=O)NC3CCCCC3)ccc2O1", "cytotoxicity call": "inactive"}
{"smiles": "CC=Cc1ccc2n(c1=O)C[C@@H]1[C@@H](CO)[C@H](C(=O)NCCc3cn(C)cn3)[C@H]2N1C(=O)C1CC1", "cytotoxicity call": "inactive"}
{"smiles": "C=CCOC(=O)[C@@H]1[C@H]2C(=O)O[C@H](c3ccccc3)[C@H](c3ccccc3)N2[C@H](c2ccc(OCCOC(=O)[C@@H]3C[C@@H]4C(=O)N5CCC[C@H]5C(=O)N4[C@@H]3c3ccc(O)cc3)cc2)[C@@]12C(=O)Nc1ccccc12", "cytotoxicity call": "inactive"}
{"smiles": "Cc1ccc(S(=O)(=O)Nc2ccc3c(c2)CC(=O)N([C@@H](C)CO)C[C@H](C)[C@@H](CN(C)S(C)(=O)=O)O3)cc1", "cytotoxicity call": "inactive"}
{"smiles": "O=C(C[C@H]1CC[C@@H]2[C@H](COC[C@H](O)CN2S(=O)(=O)c2ccccc2)O1)N1CCOCC1", "cytotoxicity call": "inactive"}
{"smiles": "CN1CCN(C(=O)C[C@H]2CC[C@@H]3[C@H](COC[C@@H](O)CN3Cc3ccc4c(c3)OCO4)O2)CC1", "cytotoxicity call": "inactive"}
{"smiles": "Cc1ccc(S[C@]2(C(=O)NCC(C)C)CC(=O)N(C3Cc4ccccc4C3)[C@@H]2c2ccc(CO)cc2I)cc1", "cytotoxicity call": "inactive"}
{"smiles": "CO[C@@H]1CN(C)C(=O)c2cc(NC(=O)C3CCOCC3)ccc2OC[C@@H](C)N(C(=O)C2CCOCC2)C[C@H]1C", "cytotoxicity call": "inactive"}
{"smiles": "C[C@H](CO)N1C[C@H](C)[C@H](CN(C)Cc2ccc(C(F)(F)F)cc2)Oc2ccc(NS(=O)(=O)c3ccc(Cl)cc3)cc2C1=O", "cytotoxicity call": "active"}
{"smiles": "CC(C)CCCC(=O)N[C@@H](CCNCS(=O)(=O)O)C(=O)N[C@H](C(=O)N[C@@H](CCNCS(=O)(=O)O)C(=O)N[C@H]1CCNC(=O)[C@H]([C@@H](C)O)NC(=O)[C@H](CCNCS(=O)(=O)O)NC(=O)[C@H](CCNCS(=O)(=O)O)NC(=O)[C@H](CC(C)C)NC(=O)[C@H](CC(C)C)NC(=O)[C@H](CCNCS(=O)(=O)O)NC1=O)[C@@H](C)O", "cytotoxicity call": "inactive"}
{"smiles": "CCO[C@H]1OC(C(=O)N2CCN(Cc3ccccc3)CC2)=C[C@@H](c2cn(C(C)=O)c3ccccc23)[C@@H]1CCCOC(=O)NCCCCCC(=O)NO", "cytotoxicity call": "inactive"}
{"smiles": "COc1ccc(S(=O)(=O)N(C)C[C@@H]2Oc3ccc(NC(=O)Nc4cccc5ccccc45)cc3C(=O)N([C@@H](C)CO)C[C@H]2C)cc1", "cytotoxicity call": "inactive"}
{"smiles": "C[C@@H]1CCCCO[C@H](CN(C)C(=O)Nc2cccc3ccccc23)[C@H](C)CN([C@H](C)CO)C(=O)c2cc(NC(=O)Cc3ccccc3)ccc2O1", "cytotoxicity call": "active"}
{"smiles": "Cc1ccc(S(=O)(=O)N2C[C@@H](O)COC[C@@H]3O[C@@H](CC(=O)NCc4ccc(Cl)c(Cl)c4)CC[C@H]32)cc1", "cytotoxicity call": "active"}
{"smiles": "C[C@@H]1CN([C@H](C)CO)C(=O)Cc2cc(NC(=O)CCN3CCOCC3)ccc2O[C@H]1CN(C)S(=O)(=O)c1ccccc1", "cytotoxicity call": "inactive"}
{"smiles": "CC1CCC2(OC1)OC1CC3C4CC=C5CC(O)CCC5(C)C4CCC3(C)C1C2C", "note": "(stereo not given)", "cytotoxicity call": "inactive"}
{"smiles": "COCC(=O)N1C[C@H](C)[C@H](OC)CN(C)C(=O)c2cc(NC(=O)Nc3cccc(F)c3)ccc2OC[C@H]1C", "cytotoxicity call": "inactive"}
{"smiles": "O=C1N[C@H](Cc2c[nH]c3ccccc23)COC(=O)[C@@H](Cc2ccc(F)cc2)CCC=CC[C@H]1CC(=O)N(CCO)Cc1ccccc1", "cytotoxicity call": "active"}
{"smiles": "C[C@H](CO)N1C[C@H](C)[C@@H](CN(C)Cc2ccc(-c3ccccc3)cc2)Oc2c(NC(=O)CCCCCC(=O)Nc3ccccc3N)cccc2C1=O", "cytotoxicity call": "active"}
{"smiles": "C[C@@H]1CCCCO[C@@H](CN(C)Cc2ccc(C(F)(F)F)cc2)[C@H](C)CN([C@@H](C)CO)C(=O)c2cc(NS(=O)(=O)c3cccs3)ccc2O1", "cytotoxicity call": "inactive"}
{"smiles": "C[C@@H]1CN([C@H](C)CO)C(=O)c2cc(NC(=O)Nc3ccc(F)cc3)ccc2O[C@@H]1CN(C)Cc1ccc(C(F)(F)F)cc1", "cytotoxicity call": "inactive"}
{"smiles": "C[C@@H]1O[C@@H](OC[C@H]2O[C@@H](OCCc3ccccc3)[C@H](O)[C@@H](O)[C@@H]2O)[C@H](O)[C@H](O)[C@H]1O", "cytotoxicity call": "inactive"}
{"smiles": "CN[C@H]1CN(c2ccc3c(=O)c(C(=O)O)cn(-c4nccs4)c3n2)C[C@@H]1OC", "cytotoxicity call": "inactive"}
{"smiles": "Cc1ccc(S(=O)(=O)N(C)C[C@H]2Oc3cc(Br)ccc3S(=O)(=O)N([C@@H](C)CO)C[C@H]2C)cc1", "cytotoxicity call": "inactive"}
{"smiles": "C[C@H]1CN([C@@H](C)CO)C(=O)c2ccccc2-c2ccccc2CO[C@@H]1CN(C)Cc1ccc(Cl)c(Cl)c1", "cytotoxicity call": "inactive"}
{"smiles": "COc1ccc(NC(=O)N(C)C[C@@H]2OCCCC[C@H](C)Oc3ccc(NC(=O)C4CCCCC4)cc3C(=O)N([C@@H](C)CO)C[C@@H]2C)cc1", "cytotoxicity call": "inactive"}
{"smiles": "C[C@H](CO)N1C[C@H](C)[C@H](CN(C)C(=O)Nc2ccc(C(F)(F)F)cc2)Oc2c(NC(=O)Nc3ccc(F)cc3)cccc2C1=O", "cytotoxicity call": "inactive"}
{"smiles": "CC(=O)OC(C)C[N+](C)(C)C.[Cl-]", "note": "(stereo not given)", "cytotoxicity call": "active"}
{"smiles": "C[C@@H]1CN([C@H](C)CO)C(=O)c2cc(NC(=O)Nc3ccc(C(F)(F)F)cc3)ccc2O[C@H]1CN(C)S(=O)(=O)c1ccc(F)cc1", "cytotoxicity call": "active"}
{"smiles": "COc1ccccc1NC(=O)N(C)C[C@@H]1Oc2ncc(C#CCN(C)C)cc2C(=O)N([C@H](C)CO)C[C@@H]1C", "cytotoxicity call": "inactive"}
{"smiles": "Cc1sccc1-c1csc(N)n1", "cytotoxicity call": "inactive"}
{"smiles": "COc1cc(OC)cc(C(=O)OCCCN2CCN(CCCOC(=O)c3cc(OC)cc(OC)c3)CC2)c1", "cytotoxicity call": "inactive"}
{"smiles": "N[C@@H](C(=O)O)c1ccc(C(=O)O)c(O)c1", "cytotoxicity call": "inactive"}
{"smiles": "C[C@H](CO)N1C[C@H](C)[C@H](CN(C)Cc2ccc(C(F)(F)F)cc2)Oc2ccc(NC(=O)Cc3cn(C)c4ccccc34)cc2CC1=O", "cytotoxicity call": "inactive"}
{"smiles": "C[C@@H]1CN([C@H](C)CO)C(=O)CCCn2cc(nn2)CO[C@H]1CN(C)S(=O)(=O)c1ccc(Oc2ccccc2)cc1", "cytotoxicity call": "inactive"}
{"smiles": "COc1ccc(S(=O)(=O)Nc2cccc3c2O[C@@H](CN(C)S(=O)(=O)c2cccs2)[C@H](C)CN([C@@H](C)CO)C3=O)cc1", "cytotoxicity call": "inactive"}
{"smiles": "Cc1ccc(S(=O)(=O)Nc2ccc3c(c2)C(=O)N([C@@H](C)CO)C[C@H](C)[C@H](CN(C)S(=O)(=O)c2ccc(C)cc2)OCCCC[C@H](C)O3)cc1", "cytotoxicity call": "active"}
{"smiles": "C[C@H]1CN([C@@H](C)CO)C(=O)c2cc(C#CCN(C)C)cnc2O[C@@H]1CN(C)C(=O)CCN1CCCCC1", "cytotoxicity call": "inactive"}
{"smiles": "C[C@@H]1CN([C@H](C)CO)C(=O)Cc2cc(NC(=O)Cn3cnnn3)ccc2O[C@H]1CN(C)S(=O)(=O)c1ccc(Cl)cc1", "cytotoxicity call": "inactive"}
{"smiles": "CN(C)CCCN1c2ccccc2Sc2ccccc21.Cl", "cytotoxicity call": "active"}
{"smiles": "CC(C)CC#Cc1ccc2c(c1)O[C@H](CN(C)CC1CCOCC1)[C@@H](C)CN([C@H](C)CO)S2(=O)=O", "cytotoxicity call": "inactive"}
{"smiles": "COc1ccc(NC(=O)N[C@@H]2CC[C@@H](CCNC(=O)CN3CCOCC3)O[C@@H]2CO)cc1", "cytotoxicity call": "inactive"}
{"smiles": "COc1ccc(S(=O)(=O)Nc2ccc3c(c2)C(=O)N([C@@H](C)CO)C[C@@H](C)[C@@H](CN(C)S(=O)(=O)c2cn(C)cn2)OCCCC[C@@H](C)O3)cc1", "cytotoxicity call": "inactive"}
{"smiles": "C[C@@H]1CN([C@@H](C)CO)C(=O)c2cccc(NC(=O)c3nc4ccccc4s3)c2O[C@@H]1CN(C)CC1CCCCC1", "cytotoxicity call": "active"}
{"smiles": "COCCNC(=O)C[C@@H]1C[C@@H]2c3cc(NS(C)(=O)=O)ccc3O[C@@H]2[C@@H](CO)O1", "cytotoxicity call": "inactive"}
{"smiles": "Cc1noc(C)c1S(=O)(=O)Nc1ccc2c(c1)C(=O)N([C@H](C)CO)C[C@@H](C)[C@@H](CN(C)Cc1ccc(Cl)c(Cl)c1)OCCCC[C@H](C)O2", "cytotoxicity call": "active"}
{"smiles": "COc1ccc2c3c(n(c2c1)C)[C@@H](CO)N(C[C@]13CN(Cc2ccncc2)C1)C(=O)CN1CCOCC1", "cytotoxicity call": "inactive"}
